{"source": "PubChem BioAssay (NCATS)", "note": "Records with an inconclusive call do not appear. Where a call stands in place of a potency, no number is given. Activity calls are given as the source filed them. The call rests on the fitted dose curve; in most records, active means well fitted inhibition curve with a large enough effect; inconclusive means small, poorly fitted or top-dose-only effect; inactive means no such curve, though single readings can be large or run the other way. Potency means the concentration at half of the fitted maximal effect.", "data": [{"biological_target": "Glutaminase kidney isoform, mitochondrial (Homo sapiens) (UniProt O94925)", "sequence (O94925 whole entry, looked up, canonical isoform)": "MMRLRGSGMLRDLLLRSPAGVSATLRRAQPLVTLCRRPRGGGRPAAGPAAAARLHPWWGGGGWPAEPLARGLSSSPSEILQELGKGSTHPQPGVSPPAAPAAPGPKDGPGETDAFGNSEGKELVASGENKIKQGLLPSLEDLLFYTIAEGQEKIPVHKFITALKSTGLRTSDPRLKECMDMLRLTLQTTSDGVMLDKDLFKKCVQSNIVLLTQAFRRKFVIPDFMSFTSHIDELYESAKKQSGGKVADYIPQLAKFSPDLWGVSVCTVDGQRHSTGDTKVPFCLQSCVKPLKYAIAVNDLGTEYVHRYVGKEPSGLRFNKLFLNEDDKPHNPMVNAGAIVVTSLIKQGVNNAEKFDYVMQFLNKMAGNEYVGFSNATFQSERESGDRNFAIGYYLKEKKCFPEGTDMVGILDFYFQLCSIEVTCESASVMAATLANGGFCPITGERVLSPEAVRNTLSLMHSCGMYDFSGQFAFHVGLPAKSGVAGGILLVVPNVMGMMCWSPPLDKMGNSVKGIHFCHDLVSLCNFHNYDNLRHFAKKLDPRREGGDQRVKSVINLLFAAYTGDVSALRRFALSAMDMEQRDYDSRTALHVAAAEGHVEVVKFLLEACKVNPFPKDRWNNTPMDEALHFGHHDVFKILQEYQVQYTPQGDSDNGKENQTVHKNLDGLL", "assay": "qHTS for Inhibitors of Glutaminase (GLS): LOPAC Validation (AID 624146); further: nearly all actives have a fitted effect of over 60% in size", "conditions": "glutaminase enzyme activity inhibition; series mostly up to 46.1 µM", "how_it_was_run": "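Glutamate formation by hKGA was monitored fluorometrically using coupled glutamate oxidase, HRP and Amplex Red. Substrate was added as 1 mM L-glutamine solution; incubation was 30 min at RT after an initial read.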", "values": [{"smiles": "OCC1O[C@H](O)C(Cl)C(O)C1O", "note": "(some centres undefined)", "Potency": "inactive"}, {"smiles": "COc1ccc(NC(=O)/C=C/c2ccc(Cl)cc2)cc1", "Potency": "inactive"}, {"smiles": "O=C(O)CNC(=O)C(CS)Cc1ccccc1", "note": "(centres undefined)", "Potency": "inactive"}, {"smiles": "C[C@@H](NC(=O)/C(C#N)=C/c1ccc(O)c(O)c1)c1ccccc1", "Potency": "1000 nM (active)"}, {"smiles": "NC[C@H]1O[C@@H](n2cnc3c(N)ncnc32)[C@H](O)[C@@H]1O", "Potency": "inactive"}, {"smiles": "O=C(O)c1cc([N+](=O)[O-])ccc1NCCCc1ccccc1", "Potency": "inactive"}, {"smiles": "CCCCCCCCc1ccc(-c2ccc(C(=O)O)cc2)cc1", "Potency": "inactive"}, {"smiles": "Cn1cc(C2=C(c3ccc(Cl)cc3Cl)C(=O)NC2=O)c2ccccc21", "Potency": "inactive"}, {"smiles": "O=C(O)[C@@H]1C[C@H](C(=O)O)N1", "Potency": "inactive"}, {"smiles": "CC(C)NC[C@H](O)COc1cccc2[nH]ccc12", "Potency": "inactive"}, {"smiles": "Cn1ncc(S(=O)(=O)Cc2ccccc2)c(Br)c1=O", "Potency": "inactive"}, {"smiles": "CNC(=O)[C@H]1O[C@@H](n2cnc3c(NCc4cccc(I)c4)ncnc32)[C@H](O)[C@@H]1O", "Potency": "inactive"}, {"smiles": "Nc1ncnc2c1ncn2[C@@H]1O[C@H](COP(=O)(O)OP(=O)(O)OP(=O)(O)OP(=O)(O)OC[C@@H]2O[C@H](n3cnc4c(N)ncnc43)[C@@H](O)[C@H]2O)[C@@H](O)[C@H]1O", "Potency": "inactive"}, {"smiles": "c1cnc2c(c1)ccc1cccnc12", "Potency": "inactive"}, {"smiles": "N=C(N)SCCc1ccc(CCSC(=N)N)cc1", "Potency": "inactive"}, {"smiles": "CN1CC(=O)N/C1=N/C(=O)Nc1cccc(Cl)c1", "Potency": "inactive"}, {"smiles": "CC1(C)CCC=[N+]1[O-]", "Potency": "inactive"}, {"smiles": "O=c1[nH]c2cc(C(F)(F)F)ccc2n1-c1cc(C(F)(F)F)ccc1O", "Potency": "inactive"}, {"smiles": "C=C[C@H]1CN2CC[C@@H]1C[C@@H]2[C@@H](O)c1ccnc2ccc(OC)cc12", "Potency": "inactive"}]}]}
